Tests used:
Assay in all cases: growth AUC relative to DMSO control (median of replicates) (fraction); higher = more growth (less inhibition), active = hit call of the paper
Details in all cases: 20 µM; 24 h;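 active = AUC reduced over 20% with Padj below 0.05 in at least 2 of 3 replicates; inactive = otherwise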
Akkermansia muciniphila = test system: Akkermansia muciniphila
Summary of the method: (§1)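 Gut bacterial monocultures were grown anaerobically at 37 °C in mGAM, starting at OD600 0.05, with 20 µM compound (1% DMSO) in round-bottom 96-well plates under pierced gas-permeable seals. OD600 was read hourly for 24 h. Area under the growth curve (minimum OD set to 0) was normalised to the plate median of DMSO controls, or to row and column medians on the industrial chemical plate. The value is the median of three biological replicates grown on separate days.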

Bacteroides caccae = test system: Bacteroides caccae
Summary of the method: as §1

Bacteroides clarus = test system: Bacteroides clarus
Summary of the method: as §1

Bacteroides dorei = test system: Bacteroides dorei
Summary of the method: as §1

Bacteroides stercoris = test system: Bacteroides stercoris
Summary of the method: as §1

[1] = test system: Bacteroides thetaiotaomicron
Summary of the method: as §1

Bacteroides uniformis = test system: Bacteroides uniformis
Summary of the method: as §1

[2] = test system: Bifidobacterium longum subsp. longum
Summary of the method: as §1

Clostridium difficile = test system: Clostridium difficile
Summary of the method: as §1

Collinsella aerofaciens = test system: Collinsella aerofaciens
Summary of the method: as §1

Coprococcus comes = test system: Coprococcus comes
Summary of the method: as §1

Escherichia coli ED1a = test system: Escherichia coli ED1a
Summary of the method: as §1

Escherichia coli IAI1 = test system: Escherichia coli IAI1
Summary of the method: as §1

Eubacterium rectale = test system: Eubacterium rectale
Summary of the method: as §1

[3] = test system: Fusobacterium nucleatum subsp. animalis
Summary of the method: as §1

Lactobacillus gasseri = test system: Lactobacillus gasseri
Summary of the method: as §1

Lactobacillus paracasei = test system: Lactobacillus paracasei
Summary of the method: as §1

Odoribacter splanchnicus = test system: Odoribacter splanchnicus
Summary of the method: as §1

[4] = test system: Parabacteroides distasonis
Summary of the method: as §1

Parabacteroides merdae = test system: Parabacteroides merdae
Summary of the method: as §1

Measured: growth AUC

CCS(=O)(=O)c1nc2ccccn2c1S(=O)(=O)NC(=O)Nc1nc(OC)cc(OC)n1
inactive: Akkermansia muciniphila 1.1 | Bacteroides caccae 1.02 | Bacteroides clarus 1.02 | Bacteroides dorei 0.993 | Bacteroides stercoris 1 | [1] 0.995 | Bacteroides uniformis 0.989 | [2] 0.928 | Clostridium difficile 1.01 | Collinsella aerofaciens 0.983 | Coprococcus comes 1.04 | Escherichia coli ED1a 0.99 | Escherichia coli IAI1 1.01 | Eubacterium rectale 0.999 | [3] 0.977 | Lactobacillus gasseri 0.88 | Lactobacillus paracasei 1.01 | Odoribacter splanchnicus 1.05 | [4] 1.02 | Parabacteroides merdae 1.02

COP(=O)(NC(C)=O)SC (stereo not given)
inactive: Akkermansia muciniphila 0.941 | Bacteroides caccae 1.01 | Bacteroides clarus 0.993 | Bacteroides dorei 0.992 | Bacteroides stercoris 1.02 | [1] 0.978 | Bacteroides uniformis 0.979 | [2] 0.96 | Clostridium difficile 1.01 | Collinsella aerofaciens 1.04 | Coprococcus comes 0.979 | Escherichia coli ED1a 1.01 | Escherichia coli IAI1 0.993 | Eubacterium rectale 0.921 | [3] 0.99 | Lactobacillus gasseri 1.1 | Lactobacillus paracasei 1.02 | Odoribacter splanchnicus 0.999 | [4] 1.06 | Parabacteroides merdae 1.01

C=CC(N)=O
inactive: Akkermansia muciniphila 1.01 | Bacteroides caccae 0.985 | Bacteroides clarus 1 | Bacteroides dorei 0.963 | Bacteroides stercoris 0.983 | [1] 0.99 | Bacteroides uniformis 1.01 | [2] 0.875 | Clostridium difficile 1.01 | Collinsella aerofaciens 1.01 | Coprococcus comes 1.01 | Escherichia coli ED1a 0.972 | Escherichia coli IAI1 1 | Eubacterium rectale 0.997 | [3] 1.02 | Lactobacillus gasseri 1.01 | Lactobacillus paracasei 1.01 | Odoribacter splanchnicus 1.01 | [4] 0.976 | Parabacteroides merdae 0.993

O=C(Nc1ccc(F)cc1F)c1cccnc1Oc1cccc(C(F)(F)F)c1
inactive: Akkermansia muciniphila 0.947 | Bacteroides caccae 0.929 | Bacteroides clarus 0.965 | Bacteroides dorei 0.882 | Bacteroides stercoris 0.924 | [1] 0.966 | Bacteroides uniformis 1.01 | [2] 1 | Clostridium difficile 0.977 | Collinsella aerofaciens 0.946 | Coprococcus comes 0.999 | Escherichia coli ED1a 0.968 | Escherichia coli IAI1 0.965 | Eubacterium rectale 1.06 | [3] 0.939 | Lactobacillus gasseri 0.891 | Lactobacillus paracasei 1.05 | Odoribacter splanchnicus 1.06 | [4] 0.962 | Parabacteroides merdae 0.971

CP(=O)(O)CC(=O)O
inactive: Akkermansia muciniphila 1.01 | Bacteroides caccae 0.959 | Bacteroides clarus 0.96 | Bacteroides dorei 1.02 | Bacteroides stercoris 0.929 | [1] 0.992 | Bacteroides uniformis 0.997 | [2] 1.04 | Clostridium difficile 1.1 | Collinsella aerofaciens 1.04 | Coprococcus comes 0.991 | Escherichia coli ED1a 0.984 | Escherichia coli IAI1 1 | Eubacterium rectale 1.07 | [3] 0.945 | Lactobacillus gasseri 1.02 | Lactobacillus paracasei 0.871 | Odoribacter splanchnicus 0.978 | [4] 0.979 | Parabacteroides merdae 0.982

COP(=O)(OC)SCn1c(=O)oc2cc(Cl)cnc21
inactive: Akkermansia muciniphila 0.883 | Bacteroides caccae 1.02 | Bacteroides clarus 0.983 | Bacteroides dorei 1.02 | Bacteroides stercoris 1.01 | [1] 1.01 | Bacteroides uniformis 1.03 | [2] 1.01 | Clostridium difficile 1 | Collinsella aerofaciens 1.03 | Coprococcus comes 1.11 | Escherichia coli ED1a 1.01 | Escherichia coli IAI1 1 | Eubacterium rectale 0.986 | [3] 0.983 | Lactobacillus gasseri 1.08 | Lactobacillus paracasei 1.05 | Odoribacter splanchnicus 1 | [4] 1.08 | Parabacteroides merdae 1

CCC(C)c1cc([N+](=O)[O-])cc([N+](=O)[O-])c1O (stereo not given)
inactive: Akkermansia muciniphila 1.07 | Bacteroides caccae 0.967 | Bacteroides clarus 0.879 | Bacteroides dorei 0.902 | Bacteroides stercoris 0.865 | [1] 0.876 | Bacteroides uniformis 0.889 | [2] 0.981 | Clostridium difficile 0.951 | Collinsella aerofaciens 0.956 | Coprococcus comes 0.884 | Escherichia coli ED1a 0.935 | Escherichia coli IAI1 0.924 | Eubacterium rectale 0.939 | [3] 0.737 | Lactobacillus gasseri 0.959 | Lactobacillus paracasei 0.925 | [4] 0.841 | Parabacteroides merdae 0.929
active: Odoribacter splanchnicus 0.799

CCC(C)(NC(=O)c1cc(Cl)c(C)c(Cl)c1)C(=O)CCl (stereo not given)
active: Clostridium difficile 0.496 | [4] 0.643
inactive: Akkermansia muciniphila 0.877 | Bacteroides caccae 0.949 | Bacteroides clarus 0.895 | Bacteroides dorei 0.967 | Bacteroides stercoris 0.86 | [1] 0.908 | Bacteroides uniformis 0.861 | [2] 0.953 | Collinsella aerofaciens 1 | Coprococcus comes 0.945 | Escherichia coli ED1a 1.01 | Escherichia coli IAI1 0.995 | Eubacterium rectale 0.892 | [3] 0.906 | Lactobacillus gasseri 0.942 | Lactobacillus paracasei 1.02 | Odoribacter splanchnicus 0.914 | Parabacteroides merdae 0.907

CCNC(=O)NC(=O)/C(C#N)=N/OC
inactive: Akkermansia muciniphila 0.998 | Bacteroides caccae 1 | Bacteroides clarus 1 | Bacteroides dorei 0.983 | Bacteroides stercoris 1.08 | [1] 1 | Bacteroides uniformis 0.956 | [2] 0.901 | Clostridium difficile 0.965 | Collinsella aerofaciens 1.07 | Coprococcus comes 1.05 | Escherichia coli ED1a 1.04 | Escherichia coli IAI1 1.02 | Eubacterium rectale 0.919 | [3] 1.2 | Lactobacillus gasseri 1.06 | Lactobacillus paracasei 0.94 | Odoribacter splanchnicus 1.02 | [4] 1.04 | Parabacteroides merdae 1.01

CCS(=O)(=O)Cc1ccccc1OC(=O)NC
inactive: Akkermansia muciniphila 1.05 | Bacteroides caccae 0.949 | Bacteroides clarus 1 | Bacteroides dorei 0.994 | Bacteroides stercoris 1.1 | [1] 0.971 | Bacteroides uniformis 0.995 | [2] 1.01 | Clostridium difficile 0.977 | Collinsella aerofaciens 1.05 | Coprococcus comes 0.996 | Escherichia coli ED1a 1 | Escherichia coli IAI1 1 | Eubacterium rectale 1.07 | [3] 1.03 | Lactobacillus gasseri 0.958 | Lactobacillus paracasei 1.02 | Odoribacter splanchnicus 1 | [4] 0.98 | Parabacteroides merdae 0.983

O=[N+]([O-])c1c(Cl)c(Cl)cc(Cl)c1Cl
inactive: Akkermansia muciniphila 1.02 | Bacteroides caccae 0.973 | Bacteroides clarus 1.01 | Bacteroides dorei 1.01 | Bacteroides stercoris 1.19 | [1] 1.04 | Bacteroides uniformis 0.992 | [2] 0.98 | Clostridium difficile 1.02 | Collinsella aerofaciens 1.05 | Coprococcus comes 1.01 | Escherichia coli ED1a 0.99 | Escherichia coli IAI1 1.02 | Eubacterium rectale 0.954 | [3] 0.983 | Lactobacillus gasseri 1.14 | Lactobacillus paracasei 0.927 | Odoribacter splanchnicus 1.02 | [4] 0.986 | Parabacteroides merdae 1.01

COCC(=O)N(c1c(C)cccc1C)C(C)C(=O)OC (stereo not given)
inactive: Akkermansia muciniphila 1.11 | Bacteroides caccae 1.03 | Bacteroides clarus 1.02 | Bacteroides dorei 1.03 | Bacteroides stercoris 1.08 | [1] 1.02 | Bacteroides uniformis 1.02 | [2] 1.1 | Clostridium difficile 1.04 | Collinsella aerofaciens 1.02 | Coprococcus comes 1.02 | Escherichia coli ED1a 0.989 | Escherichia coli IAI1 1.01 | Eubacterium rectale 1.04 | [3] 1.09 | Lactobacillus gasseri 1.09 | Lactobacillus paracasei 0.987 | Odoribacter splanchnicus 1.04 | [4] 1.05 | Parabacteroides merdae 1.05

CCOC(=O)OC1=C(c2cc(C)ccc2C)C(=O)NC12CCC(OC)CC2 (stereo not given)
inactive: Akkermansia muciniphila 0.953 | Bacteroides caccae 1 | Bacteroides clarus 0.995 | Bacteroides dorei 0.996 | Bacteroides stercoris 1.04 | [1] 0.971 | Bacteroides uniformis 0.982 | [2] 0.996 | Clostridium difficile 0.977 | Collinsella aerofaciens 0.997 | Coprococcus comes 0.998 | Escherichia coli ED1a 1.01 | Escherichia coli IAI1 0.983 | Eubacterium rectale 1.01 | [3] 0.965 | Lactobacillus gasseri 0.993 | Lactobacillus paracasei 0.992 | Odoribacter splanchnicus 0.969 | [4] 0.981 | Parabacteroides merdae 1.03

CNC(=O)c1cc(Cl)cc(C)c1NC(=O)c1cc(Br)nn1-c1ncccc1Cl
inactive: Akkermansia muciniphila 0.893 | Bacteroides caccae 1 | Bacteroides clarus 0.952 | Bacteroides dorei 0.999 | Bacteroides stercoris 0.946 | [1] 0.967 | Bacteroides uniformis 0.976 | [2] 0.969 | Clostridium difficile 0.964 | Collinsella aerofaciens 1.02 | Coprococcus comes 0.991 | Escherichia coli ED1a 0.988 | Escherichia coli IAI1 0.995 | Eubacterium rectale 0.961 | [3] 0.867 | Lactobacillus gasseri 1.03 | Lactobacillus paracasei 0.961 | Odoribacter splanchnicus 0.926 | [4] 1.01 | Parabacteroides merdae 0.98

Oc1ccc(C(c2ccc(O)cc2)(C(F)(F)F)C(F)(F)F)cc1
active: Bacteroides caccae 0.63 | Bacteroides clarus 0.464 | Bacteroides dorei 0.154 | Bacteroides stercoris 0.0109 | [1] 0.679 | Bacteroides uniformis 0.686 | Eubacterium rectale 0.792 | [3] 0.595 | Odoribacter splanchnicus 0.0871 | [4] 0.0433 | Parabacteroides merdae 0.515
inactive: Akkermansia muciniphila 1.03 | [2] 0.924 | Clostridium difficile 0.966 | Collinsella aerofaciens 0.894 | Coprococcus comes 1.06 | Escherichia coli ED1a 0.969 | Escherichia coli IAI1 1 | Lactobacillus gasseri 0.577 | Lactobacillus paracasei 0.727

Source: the supplement of paper PMC12669032
